In the library only some 7.2% were active in any assay of this set; here they are far more common.
Sm TGR block – S. mansoni TGR enzyme inhibition. Q962Y6. purified TGR, DTNB reduction, TNB absorbance 405 nm. Potency, µM (titrated, usually from 114 µM), without a hit: top-dose activity change, negative = inhibition, actives largely listed as inhibitors. 360,000 tested, 3% active; note: nearly all actives have a fitted effect of over 60% in size
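TGR 20 nM + NADPH 100 uM (dispensed conc.), cpd preinc 15 min RT; start with NADPH (500 uM addition) then DTNB (15 mM addition). Kinetic TNB absorbance, 405 nm filter. Four-parameter Hill fit across titration.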
HCV inhibitor – inhibitors of hepatitis C virus infection. Huh7.5.1 HCVcc-Cre infection, luciferase reporter, 44 h. Potency, µM (titrated, usually from 41.8 µM), inactives show at the highest dose activity change, negative = inhibition, usual class: inhibitors. 340,000 tested, 3.4% active. AID 651820
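Cells (1,000/well) were plated 4 h before compound, then infected with HCVcc-Cre virus (~0.5 moi). After 44 h further culture, infection was read as luciferase luminescence following a 15 min substrate incubation at room temperature.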
RE007 growth inh – less growth of the S. pombe RE007 Vpr strain | Potency, µM (series often up to 92.2 µM), for the others: top-dose activity change, negative = less growth, most hits filed as inhibitors | 360,000 tested, 0.21% active | S. pombe RE007 Vpr strain, BacTiter-Glo ATP luminescence, 24 h; active = well fitted falling curve with a large enough effect; inconclusive = small, poorly fitted or top-dose-only effect; inactive = no such curve, though single readings can be large or run the other way; note: nearly all actives have a fitted effect of over 50% in size
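Fission yeast strain RE007, carrying one chromosomally integrated HIV-1 vpr copy, was seeded at OD 0.01 in PMG+AL medium with 23 nL pinned compound. After 24 h at 30 °C and 99% humidity, viability was read by BacTiter-Glo luminescence.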
LASV entry inh – blocks Lassa virus binding to or entry into cells; Potency, µM (series often up to 37.9 µM), for inactives: at the top dose activity change, negative = inhibition, hits mostly inhibitors; 300,000 tested, 1.2% active; Lassa virus pseudotype entry inhibition, cell reporter; calls by dose curve; tested in HEK293 cells; note: nearly all actives have a fitted effect of over 50% in size
MARV entry inh – inhibitors of Marburg virus binding or cell entry; Potency, µM (series often up to 37.8 µM), for the others: top-dose activity change, negative = inhibition, actives largely listed as inhibitors; 300,000 tested, 1.8% active; AID 540276; Marburg virus pseudotyped entry inhibition, cell reporter; calls by dose curve; tested in HEK293 cells
FMDV antiviral – antivirals against foot and mouth disease virus; FMDV antiviral cell-based qHTS; 410,000 tested, 1.2% active; Potency, µM (highest dose often 57.9 µM), for the others: at the highest dose activity change, negative = inhibition, usual class: inhibitors; AID 1159524; calls by dose curve; tested in HEK293T cells; note: read-out not given here; nearly all actives have a fitted effect of over 45% in size
* = called active by the depositor; [ ] = remark or other dose. Unless noted, calls come from the whole dose curve; as a rule, active = well fitted curve in the direction sought with a large enough effect; inconclusive = small, poorly fitted or top-dose-only effect, or another doubt; inactive = no such curve, though single readings can be large; an effect the other way counts as inactive or inconclusive. % is set by controls: 0 for no effect and ±100 for the full control effect; potency is the fitted concentration of half-maximal effect.

Results for COc1ccc(OCC(=O)Sc2ccc(C)cc2)cc1 ?
Sm TGR block: 3.2µM*; HCV inhibitor: 42%; RE007 growth inh: -27%; LASV entry inh: 3%; MARV entry inh: 3%; FMDV antiviral: inconclusive

What do the screens show for `O=c1cc(CCl)[nH]c2nc3ccccc3n12`?
Sm TGR block: 22µM*; HCV inhibitor: -2%; RE007 growth inh: -2%; FMDV antiviral: -10%

How did CCc1c(C)[nH]c2nc3ccccc3n2c1=O do in these assays?
Sm TGR block: 0%; HCV inhibitor: 3%; RE007 growth inh: -8%; LASV entry inh: 24%; MARV entry inh: inconclusive; FMDV antiviral: -3%

How did CC1=CC[C@@H](COc2ccccc2)O[C@@]2(C1)C(=O)N(Cc1ccccc1C(F)(F)F)c1cccc(Br)c12 do in these assays?
MARV entry inh: -7%[14.2 µM]

How did CCN(CC)c1ccc(/C=C2\C(=O)N(c3nnc(C)c(=O)[nH]3)N=C2C)cc1 do in these assays?
Sm TGR block: -14%; HCV inhibitor: 14%; RE007 growth inh: 10%; LASV entry inh: inconclusive; MARV entry inh: inconclusive; FMDV antiviral: 28µM*

Results for O=C(Nc1nccs1)C1CCN(S(=O)(=O)c2cccs2)CC1 ?
Sm TGR block: 1%; HCV inhibitor: -12%; RE007 growth inh: -11%; LASV entry inh: 1%; MARV entry inh: -23%; FMDV antiviral: -24%

Results for Cc1ccc(CN(C)C(=O)c2ccccc2Oc2ccccc2)o1 ?
Sm TGR block: 7.9µM*; HCV inhibitor: -4%; RE007 growth inh: -11%; LASV entry inh: 1%; MARV entry inh: -9%; FMDV antiviral: -15%

What do the screens show for `COc1ccc(OC)c(NC(=O)c2c(NCc3ccc(N(C)C)cc3)sc3c2CCCC3)c1`?
Sm TGR block: 22µM*; LASV entry inh: -12%[46.1 µM]; FMDV antiviral: 0%

How did Cc1oncc1C(=O)Nc1ccc2ccccc2c1 do in these assays?
Sm TGR block: -4%; HCV inhibitor: 5%; RE007 growth inh: -20%; FMDV antiviral: 29%

How did O=S(=O)(NCc1nnc2n1CCN(Cc1ccccc1Cl)CC2)c1ccccc1 do in these assays?
FMDV antiviral: -12%

What do the screens show for `C=CCC1(CC=C)CCCN1C(=O)CC1C(=O)NCCN1Cc1cc(OC)cc(OC)c1` (configuration not stated)?
Sm TGR block: 28µM*; HCV inhibitor: 4%; RE007 growth inh: -8%; LASV entry inh: -12%[46.1 µM]; MARV entry inh: inconclusive; FMDV antiviral: 7%

How did N/C(=N\S(=O)(=O)c1ccccc1)c1ccc([N+](=O)[O-])cc1 do in these assays?
Sm TGR block: 13µM*; HCV inhibitor: 4%; RE007 growth inh: -13%; LASV entry inh: 7%; MARV entry inh: inconclusive; FMDV antiviral: 1%

Results for CNCC(O)Cn1c2c(c3ccccc31)CCCC2 (configuration not stated) ?
HCV inhibitor: 10µM*; RE007 growth inh: 1%; LASV entry inh: -26%; MARV entry inh: inconclusive; FMDV antiviral: -13%

How did O=C1[C@H]2[C@H]3[C@H](O)[C@H](O)C/C(=N\OCc4ccccc4)[C@@H]3CC[C@H]2C(=O)N1Cc1ccc2c(c1)OCO2 do in these assays?
MARV entry inh: -17%[14.2 µM]

How did Cc1ccc(-c2ccnc(-n3ncc(C(=O)N4CCCCC4c4cccnc4)c3C3CC3)n2)o1 (configuration not stated) do in these assays?
FMDV antiviral: -10%

Results for CCOC(=O)[C@]12Cc3c(cc(OC)c(OC)c3OC)[C@H]1N(C1CCCCC1)C(=O)c1cc(OC)ccc12 ?
RE007 growth inh: -26%; FMDV antiviral: 13µM*

How did CN(c1ccc(C(=O)O)cc1)S(=O)(=O)c1ccc(Cl)cc1 do in these assays?
Sm TGR block: -2%; HCV inhibitor: -11%; RE007 growth inh: 16%; LASV entry inh: 15%; MARV entry inh: -5%; FMDV antiviral: -21%

Assay outcomes as filed in PubChem.
